Source: PubChem BioAssay (EPA / NIEHS)
Calls of active or inactive are those of the source. How the source made its calls: active means hit-call score of the fitted dose curve at least 0.9, where 1 is the maximum; inactive means score below 0.9.

read-out: Fatty acid synthase (Homo sapiens) (UniProt P49327); assay: LTEA_HepaRG_FASN: Life Technologies and Expression Analysis (LTEA) Assay for Fatty Acid Synthase (FASN) using HepaRG (AID 2283448); details: mRNA level, 48 h; actives raise or lower the signal
Procedure: LTEA_HepaRG is a cell based, multiplexed-readout assay that uses HepaRG, a human liver cell line, with measurements taken at 48 hours after chemical dosing on a 96-well plate.LTEA_HepaRG_FASN is one of 102 assay component(s) measured in the LTEA HepaRG cell culture assay. It is a marker of Steatosis.Data from the assay component LTEA_HepaRG_FASN was analyzed into 1 endpoint. This assay endpoint, LTEA_HepaRG_FASN, was analyzed with bidirectional fitting relative to DMSO as the negative control and baseline of activity. Using a type of inducible reporter, measures of mRNA induction for gain or loss-of-signal activity can be used to understand regulation of transcription factor activity. To generalize the intended target to other relatable targets, this assay endpoint is annotated to the lyase intended target family, where the subfamily is fatty acid synthase.
A total of 1060 chemcials from the ToxCast library were tested in eight-point concentration-response experiments. Cell culture and cytotoxicity assays were conducted at Thermo Fisher Scientific's Custom Services facility (Madison, WI). A single lot of human HepaRG cells (Thermo Fisher Scientific, Frederick, MD) was used for the cell culture experiments. 96-well format collagen type I coated plates of human HepaRG cells were prepared using established methods. Briefly, cryopreserved HepaRG cells were thawed, plated at a density of approximately 100,000 cells/well in HepaRG Thaw, Plate, and General Purpose media (HPRG770, Thermo Fisher Scientific), and incubated for 48 hours. 0.5% DMSO was selected as vehicle control to balance the requisite need of DMSO in HepaRG cultures to maintain differentiation (for example, baseline metabolism, proportions of hepatocytes vs. cholangiocytes), while enabling further hepatic receptor pathway activation (for example, PXR and CAR) in response to chemical exposure. 48 hours after plating, the culture medium was replaced with HepaRG Serum-Free Incudtion Media. Cells were exposed to each test chemical in duplicate and maintained in CO2 incubators for another 48 hours. Chemical plates were thawed to room temperature and 200x concentrations of treatment groups were prepared. 8-point conentration-reponse curves were made with the highest exposure at 100 uM, followed by half-log dilutions, all in 0.5% DMSO. Each test plate contained variouse controls, induction positive controls (1mM phenobarbital), cytotoxicity positive controls ([…] aflatoxin B1), vehicle controls (0.5% DMSO), and total lysis controls (0.5% DMSO). Cell morphology images were taken using an Essen IncuCyte FLR automated microscope, with six 96-well plates imaged in about 24 minutes. Images were captured and exported and JPEG files. Spent culture media was transfered to black-well plates for the LDH assay, and remaining media was sorted at -80 C for later use. Cells were treated with RLT buffer and frozen until shipped for gene expression analysis. Total RNA was isolated from the cell suspension in 75 uL of Buffer RLT (Qiagen, Germantown, MD 20874) by Quintiles/Expression Analysis (Durham, NC) using a custom isolation procedure. Total RNA from each plate well was transferred to a preamplification plate. Fluidigm's 96.96 Dynamic ArrayTM (Fluidigm, Amsterdam, the Netherlands) technology was used for gene expression analyses by quantitative reverse transcription polymerase chain reaction (qRT-PCR, performed by Quintiles/Expression Analysis, Durham, NC)89. Standard TaqManTM Assays (Applied Biosystems/ThermoFisher Scientific, Foster City, CA) were used to assess the expression of 93 genes selected based on their selectivity and sensitivity to important hepatic receptors known to be modulated by environmental chemicals; importance in human hepatocyte functionality; and hepatotoxicity. […]

Sequence of Fatty acid synthase (Homo sapiens) (P49327 whole entry, looked up): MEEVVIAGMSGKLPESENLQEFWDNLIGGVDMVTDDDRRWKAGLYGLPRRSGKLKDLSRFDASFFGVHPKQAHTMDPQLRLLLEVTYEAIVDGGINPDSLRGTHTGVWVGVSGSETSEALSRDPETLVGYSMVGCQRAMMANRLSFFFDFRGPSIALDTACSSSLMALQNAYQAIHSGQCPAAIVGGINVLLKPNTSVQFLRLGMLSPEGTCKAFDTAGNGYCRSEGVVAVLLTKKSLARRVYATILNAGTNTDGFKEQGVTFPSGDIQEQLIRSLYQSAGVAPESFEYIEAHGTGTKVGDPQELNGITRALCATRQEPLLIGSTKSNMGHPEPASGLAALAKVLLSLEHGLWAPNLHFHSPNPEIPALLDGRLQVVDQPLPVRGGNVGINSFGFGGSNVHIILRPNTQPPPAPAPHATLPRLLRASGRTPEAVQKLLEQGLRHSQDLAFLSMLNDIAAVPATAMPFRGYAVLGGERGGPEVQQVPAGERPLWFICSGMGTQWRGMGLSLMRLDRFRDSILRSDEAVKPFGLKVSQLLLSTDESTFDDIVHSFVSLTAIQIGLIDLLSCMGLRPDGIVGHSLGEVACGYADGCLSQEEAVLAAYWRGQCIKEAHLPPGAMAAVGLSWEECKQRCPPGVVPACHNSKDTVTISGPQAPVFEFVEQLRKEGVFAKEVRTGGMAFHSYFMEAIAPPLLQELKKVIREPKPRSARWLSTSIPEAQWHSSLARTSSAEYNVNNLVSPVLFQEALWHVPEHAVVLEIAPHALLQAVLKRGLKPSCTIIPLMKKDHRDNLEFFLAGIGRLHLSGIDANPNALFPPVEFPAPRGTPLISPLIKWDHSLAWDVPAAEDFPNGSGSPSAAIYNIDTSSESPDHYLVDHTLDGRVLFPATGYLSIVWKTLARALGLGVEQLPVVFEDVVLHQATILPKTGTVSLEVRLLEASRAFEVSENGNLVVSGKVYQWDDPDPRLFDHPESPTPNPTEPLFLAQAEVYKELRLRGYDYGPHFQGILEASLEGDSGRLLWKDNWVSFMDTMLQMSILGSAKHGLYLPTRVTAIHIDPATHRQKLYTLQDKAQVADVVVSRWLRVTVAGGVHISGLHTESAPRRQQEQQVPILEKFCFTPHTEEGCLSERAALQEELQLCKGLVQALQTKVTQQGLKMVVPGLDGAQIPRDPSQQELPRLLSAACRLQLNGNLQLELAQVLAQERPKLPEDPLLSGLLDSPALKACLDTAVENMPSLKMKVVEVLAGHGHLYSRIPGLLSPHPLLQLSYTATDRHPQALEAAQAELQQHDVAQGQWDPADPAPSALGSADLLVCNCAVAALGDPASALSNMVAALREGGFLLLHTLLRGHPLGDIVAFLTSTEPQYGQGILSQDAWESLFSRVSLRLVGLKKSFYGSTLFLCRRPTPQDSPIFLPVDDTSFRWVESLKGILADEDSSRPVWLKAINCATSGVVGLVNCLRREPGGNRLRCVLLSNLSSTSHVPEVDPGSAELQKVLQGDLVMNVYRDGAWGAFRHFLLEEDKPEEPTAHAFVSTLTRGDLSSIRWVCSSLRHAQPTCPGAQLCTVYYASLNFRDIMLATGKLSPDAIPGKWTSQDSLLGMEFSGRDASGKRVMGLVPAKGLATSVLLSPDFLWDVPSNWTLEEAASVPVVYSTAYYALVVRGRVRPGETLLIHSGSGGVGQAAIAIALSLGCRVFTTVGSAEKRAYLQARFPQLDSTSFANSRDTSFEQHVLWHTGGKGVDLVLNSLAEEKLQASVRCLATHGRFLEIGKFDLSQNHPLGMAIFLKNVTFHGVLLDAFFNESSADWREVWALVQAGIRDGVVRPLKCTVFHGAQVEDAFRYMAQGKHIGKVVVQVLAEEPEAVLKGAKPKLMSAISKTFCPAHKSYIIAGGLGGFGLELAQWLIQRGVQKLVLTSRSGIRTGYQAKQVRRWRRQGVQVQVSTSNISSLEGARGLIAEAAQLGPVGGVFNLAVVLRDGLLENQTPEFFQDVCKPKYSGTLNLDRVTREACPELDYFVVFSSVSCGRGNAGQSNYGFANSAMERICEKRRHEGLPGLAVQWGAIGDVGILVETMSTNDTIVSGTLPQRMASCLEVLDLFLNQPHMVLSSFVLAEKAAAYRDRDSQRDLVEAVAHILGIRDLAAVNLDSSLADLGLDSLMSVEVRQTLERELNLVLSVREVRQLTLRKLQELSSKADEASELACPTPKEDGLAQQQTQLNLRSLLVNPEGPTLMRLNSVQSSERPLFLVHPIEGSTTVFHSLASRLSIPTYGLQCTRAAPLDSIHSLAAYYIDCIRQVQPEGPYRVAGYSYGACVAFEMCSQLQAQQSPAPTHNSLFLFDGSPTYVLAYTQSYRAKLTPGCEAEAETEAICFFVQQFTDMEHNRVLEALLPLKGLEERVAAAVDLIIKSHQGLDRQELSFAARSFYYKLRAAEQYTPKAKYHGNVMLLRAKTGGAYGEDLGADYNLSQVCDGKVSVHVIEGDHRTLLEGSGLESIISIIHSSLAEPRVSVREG

Row | Structure (SMILES) | outcome | AC50
1 | CCCCCCCC(=O)O | inactive | –
2 | CC(C)CCCCCCOC(=O)CCCCC(=O)OCCCCCCC(C)C | inactive | –
3 | OCCC(F)(F)C(F)(F)C(F)(F)C(F)(F)C(F)(F)C(F)(F)F | inactive | –
4 | CCCCC(CC)COC(=O)CCCCC(=O)OCC(CC)CCCC (stereo not given) | inactive | –
5 | CCCOc1sc(C(=O)N2CCC(c3cc(CN)ccc3F)CC2)c(C)c1Br | inactive | –
6 | ClC1=C(Cl)C(Cl)(Cl)C(Cl)=C1Cl | inactive | –
7 | CCCCCCCCCCCCc1ccccc1S(=O)(=O)O | – | 74.5 µM (active)
8 | CCCCCCCCC(=O)O | inactive | –
9 | c1ccc2c(c1)Cc1ccccc1-2 | inactive | –
10 | NC(=O)N(O)[C@@H]1C=C[C@H](Oc2cccc(Oc3ccc(F)cc3)c2)C1 | – | 85 µM (active)
11 | N#C[C@@H]1CC(F)(F)CN1C(=O)CNC1CC2CCC(C1)N2c1ncccn1 (stereo not given in full) | inactive | –
12 | Cc1oc(-c2ccccc2)nc1CCOc1ccc(C[C@H](Nc2ccccc2C(=O)c2ccccc2)C(=O)O)cc1 | – | 31.9 µM (active)
13 | CN1CCC[C@H]1c1cccnc1 | inactive | –
14 | CCc1nn(C2CCCCC2)c2cc(C3(C#N)CCC(C(=O)O)CC3)ccc12 (stereo not given) | – | 85.1 µM (active)
15 | COCC(C)OCC(C)O (stereo not given) | inactive | –
16 | O=C(O)Cc1cc(I)c(Oc2cc(I)c(O)c(I)c2)c(I)c1 | – | 60.2 µM (active)
17 | C#C[C@]1(O)CC[C@H]2[C@@H]3CCC4=CC(=O)CC[C@@H]4[C@H]3CC[C@@]21C | – | 50 µM (active)
18 | CCOC(=O)CC(O)(CC(=O)OCC)C(=O)OCC | inactive | –
19 | C[C@@H]1C[C@H]2[C@@H]3CCC4=CC(=O)C=C[C@]4(C)[C@@]3(F)[C@@H](O)C[C@]2(C)[C@@]1(O)C(=O)COP(=O)(O)O | inactive | –
20 | CC(=O)NC1(c2cccc(F)c2)CCN(CC[C@@]2(c3ccc(Cl)c(Cl)c3)CN(c3ccccc3)C(=O)CO2)CC1 | inactive | –

Row | Structure (SMILES) | outcome | AC50
21 | CC(C)(C)c1cc(C(C)(C)C)c(O)c(C(C)(C)C)c1 | – | 50 µM (active)
22 | CC(C)(C)c1cccc(C(C)(C)C)c1O | inactive | –
23 | O=c1c(-c2ccc(O)cc2)coc2cc(O)ccc12 | inactive | –
24 | Oc1cccc(O)c1 | inactive | –
25 | CC[C@H](c1ccc(O)cc1)[C@@H](CC)c1ccc(O)cc1 | – | 76.2 µM (active)
26 | C=C(C)C(=O)OCCC(F)(F)C(F)(F)C(F)(F)C(F)(F)C(F)(F)C(F)(F)F | inactive | –
27 | CCCCOCCO | inactive | –
28 | CCc1ccc(CCOc2ccc(CC3SC(=O)NC3=O)cc2)nc1 (stereo not given) | inactive | –
29 | CC(C)(C)c1ccc(O)c(C(C)(C)C)c1 | inactive | –
30 | CC(C)(C)CC(C)(C)c1ccc(O)c(-n2nc3ccccc3n2)c1 | – | 50 µM (active)
31 | OC1CCC(C2CCCCC2)CC1 (stereo not given) | inactive | –
32 | CCCCC(CC)COC(=O)CCCCC(=O)OCc1ccccc1 (stereo not given) | inactive | –
33 | CC(=O)CC(C)(C)O | inactive | –
34 | COc1ccc([N+](=O)[O-])cc1N | inactive | –
35 | Cc1cc(C)c(O)c(C)c1 | inactive | –
36 | CCCCCCCCCCCCN1CCCC1=O | inactive | –
37 | COCC(C)O (stereo not given) | inactive | –
38 | CCCCCCCCCCCCCCCS(=O)(=O)Oc1ccccc1 | inactive | –
39 | c1ccc2c(c1)ccc1ccccc12 | inactive | –
40 | Oc1cc2ccccc2c2ccccc12 | inactive | –
